We go through twelve compounds from PubChem BioAssay (NCATS).

Records with an inconclusive call do not appear. Active and inactive are the calls of the source. Unless noted, the call rests on the fitted dose curve; in most records, active means well fitted curve in the direction sought with a large enough effect; inconclusive means small, poorly fitted or top-dose-only effect, or another doubt; inactive means no such curve, though single readings can be large; an effect the other way counts as inactive or inconclusive.

In experiment [1] the target is Alpha-galactosidase A (Homo sapiens) (UniProt P06280). In words: Counterscreen for Glucocerebrosidase Inhibitors: qHTS Assay for Human alpha-Galactosidase at pH 4.5 (AID 992). Further: 0% is about no effect. The method, boiled down: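 Concentration-response curves (0.7 nM to 77 uM final) were modeled with the Hill equation to give AC50. Reactions: 2 nM enzyme, 80 uM fluorogenic alpha-galactoside, pH 4.5 citric acid buffer, 20 min, room temperature.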
Chain of Alpha-galactosidase A (Homo sapiens) (P06280 whole entry, looked up): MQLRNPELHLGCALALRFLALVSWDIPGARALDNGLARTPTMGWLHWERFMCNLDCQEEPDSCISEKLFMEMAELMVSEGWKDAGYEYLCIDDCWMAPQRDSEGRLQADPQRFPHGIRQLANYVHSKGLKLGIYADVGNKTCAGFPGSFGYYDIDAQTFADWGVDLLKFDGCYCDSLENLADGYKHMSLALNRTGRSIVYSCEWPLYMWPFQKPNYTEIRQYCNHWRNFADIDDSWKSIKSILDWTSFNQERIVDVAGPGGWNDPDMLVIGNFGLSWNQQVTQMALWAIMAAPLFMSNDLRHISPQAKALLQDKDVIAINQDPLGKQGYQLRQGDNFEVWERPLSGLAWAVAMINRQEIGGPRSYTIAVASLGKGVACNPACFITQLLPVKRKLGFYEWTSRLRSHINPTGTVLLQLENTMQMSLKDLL
(A counterscreen serves to expose hits that act by an unwanted route or on another target.)

The target in experiment [2] is alpha-glucosidase (Oryza sativa, rice) (UniProt Q653V4). In words: Counterscreen for Glucocerebrosidase Inhibitors: qHTS Assay for Rice alpha-Glucosidase at pH 5.0 (AID 997).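 Further: 0% = full activity with enzyme and -100% = basal without enzyme.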 The method, boiled down: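 Rice alpha-glucosidase (4 nM final) with 400 uM 4-methylumbelliferyl-alpha-D-glucopyranoside in citrate buffer pH 5.0, 20 min at room temperature, stopped at pH 10; fluorescence 365/440 nm, compounds 0.7 nM–77 uM, AC50 from Hill fits.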

Experiment [3] concerns the target Alpha-galactosidase (Coffea arabica) (UniProt Q42656). In words: Counterscreen for Glucocerebrosidase Inhibitors: qHTS Assay for Coffee Bean alpha-Galactosidase at pH 5.9 (AID 998).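 Further: plate controls were uninhibited enzyme for no effect and no-enzyme basal signal for full effect.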 The method, boiled down: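 Compounds were titrated from 0.7 nM to 77 uM against green coffee bean alpha-galactosidase (2 nM) using 80 uM fluorogenic 4-methylumbelliferyl substrate. After 20 min at room temperature, reactions were stopped at pH 10 and read by fluorescence.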

The target of experiment [4] is DNA repair nuclease/redox regulator APEX1 (Homo sapiens) (UniProt P27695). The experiment can be described thus: qHTS Validation Assay for Inhibitors of the Human Apurinic/apyrimidinic Endonuclease 1 (APE1) (AID 1705;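 further: TAMRA fluorescence gain over two minutes as APE1 cuts a quenched THF abasic duplex; on the % scale 0 is the no-effect control and ±100 the full control effect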). The method, boiled down:
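Endonuclease activity of human APE1 is followed as dequenching when the enzyme incises a tetrahydrofuran abasic site in a short duplex labelled 5'-TAMRA/3'-BHQ-2 (50 nM final), after 15 min enzyme–compound preincubation at room temperature.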
In general terms: qHTS replaces the single test concentration by a dilution series.

The nature of experiment [5]: Counterscreen for APE1 Inhibitors: Fluorescent Dye Displacement Validation Assay (AID 1707). Further: potency means the concentration at half of the fitted maximal effect.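 On activity change, negative = inhibition: plate controls were ThO with dsDNA and no compound for no effect and ThO without dsDNA for full effect.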 The method, boiled down: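 Assay buffer: Tris-HCl pH7.5 with 50mM NaCl, 2 mM MgCl2, 0.01% Tween-20. Dye 250 nM, duplex 50 nM final. Readout: decrease in ThO endpoint fluorescence, 480 nm excitation, 540 nm emission.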
Experiment [6] concerns the target Endonuclease 4 (Escherichia coli (strain K12)) (UniProt P0A6C1). In words: Counterscreen for APE1 Inhibitors: qHTS Validation Assay for Inhibitors of Endonuclease IV (AID 1708). Further: on the % scale 0 is the no-effect control and ±100 the full control effect. An outline of the steps:
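qHTS concentration-response format; LOPAC1280 tested under APE1-screen conditions. 2 nM enzyme, 15 min compound preincubation at RT, then 50 nM TAMRA/BHQ-2 abasic substrate; kinetic fluorescence read, three reads at 60 s intervals.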

Experiment [7] is described as follows: qHTS for differential inhibitors of proliferation of Plasmodium falciparum line 7G8 (AID 1815).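 Further: parasite growth measured after three days of incubation.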 Further: potency means the concentration at half of the fitted maximal effect.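 On activity change, negative = inhibition: plate controls were vehicle wells for no effect and reference inhibitor wells for full effect.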
Experiment [8] can be described thus: Cell Viability - LYMP2-008 (AID 980). Further: on the % scale 0 is the no-effect control and ±100 the full control effect; nearly all actives have a fitted effect of over 60% in size. An outline of the steps: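 LYMP2-008 lymphoblastoid cells (2500/well) plated 5 h, then treated 24 h at 37 C in complete medium. Viability read as intracellular ATP by CellTiter-Glo luminescence after 30 min at room temperature; AC50 from Hill fits.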
Experiment [9] is described as follows: Cell Viability - LYMP2-010 (AID 981). Further: on the % scale 0 is the no-effect control and ±100 the full control effect; nearly all actives have a fitted effect of over 55% in size. An outline of the steps: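 Human lymphoblastoid LYMP2-010 cells (2500/well) treated 24 h at 37 C in complete medium; viability read as intracellular ATP by CellTiter-Glo luminescence. AC50 from Hill fits of concentration-response data; tetraoctylammonium bromide positive control.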
A short description of experiment [10]: Cell Viability - LYMP2-012 (AID 982).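 Further: cellular ATP by luciferase luminescence where a drop means cytotoxicity; cells exposed to compound for one day before reading; 0% = DMSO only and full loss = 92 µM tetraoctylammonium bromide; nearly all actives have a fitted effect of over 55% in size.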
Experiment [11] is described as follows: Cell Viability - LYMP2-014 (AID 983).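 Further: plate controls were DMSO only for no effect and 92 µM tetraoctylammonium bromide for full effect; nearly all actives have a fitted effect of over 50% in size.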 An outline of the steps: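 LYMP2-014 human lymphoblastoid cells, 2500/well, treated 24 h at 37 C in complete medium; viability by CellTiter-Glo ATP luminescence after 30 min at room temperature. AC50 from Hill fits of qHTS concentration-response; tetraoctylammonium bromide positive control.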
Experiment [12] can be described thus: Cell Viability - LYMP2-016 (AID 984). Further: on the % scale 0 is the no-effect control and ±100 the full control effect; nearly all actives have a fitted effect of over 55% in size. An outline of the steps:
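Acute toxicity in a Coriell human lymphoblastoid line is scored as loss of intracellular ATP over 24 h of treatment in complete medium. CellTiter-Glo signal is fitted across concentrations with the Hill equation to give AC50.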

Experiment [13] in a line: Cell Viability - LYMP2-020 (AID 986).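 Further: plate controls were DMSO only for no effect and tetraoctylammonium bromide at 92 µM for full effect; nearly all actives have a fitted effect of over 55% in size.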 The method, boiled down: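 Human lymphoblastoid LYMP2-020 cells (2500/well) preincubated 5 h at 37 C, then treated 24 h at 37 C. Viability measured as intracellular ATP by CellTiter-Glo luminescence after 30 min at room temperature; AC50 from Hill fits.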
Experiment [14] in a line: Cell Viability - LYMP2-022 (AID 987). The method, boiled down: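 LYMP2-022 lymphoblastoid cells (2500/well, complete medium) were treated with compounds for 24 hours at 37 C; intracellular ATP was then read by CellTiter-Glo luminescence after 30 min at room temperature. AC50 values were derived from Hill-equation fits.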
A short description of experiment [15]: Cell Viability - LYMP2-024 (AID 988).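 Further: plate controls were DMSO only for no effect and 92 µM tetraoctylammonium bromide for full effect; nearly all actives have a fitted effect of over 60% in size.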 The method, boiled down:
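Human lymphoblastoid LYMP2-024 cells (2500/well) rested 5 hr, then treated with compound for 24 hr at 37 C in complete medium. Viability was measured as intracellular ATP by CellTiter-Glo luminescence. AC50 values came from Hill-equation fits.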

The nature of experiment [16]: Cell Viability - LYMP2-026 (AID 989). Further: on the % scale 0 is the no-effect control and ±100 the full control effect; nearly all actives have a fitted effect of over 50% in size. The method, boiled down: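 Human lymphoblastoid LYMP2-026 cells, 2500/well, exposed to compound 24 h at 37 C in complete medium. Viability as intracellular ATP by CellTiter-Glo luminescence; AC50 from Hill fits of qHTS concentration-response.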
Experiment [17] is described as follows: Cell Viability - LYMP1-002 - Assay at 24 hr (AID 993). Further: on the % scale 0 is the no-effect control and ±100 the full control effect. The method, boiled down:
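Human lymphoblastoid LYMP1-002 cells (2500/well) treated 24 h at 37 °C; viability as intracellular ATP by CellTiter-Glo luminescence. Tetraoctylammonium bromide as positive control; AC50 from Hill-equation fits of qHTS concentration-response.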

Experiment [18] is described as follows: Cell Viability - LYMP1-002 - Assay at 40 hr (AID 994).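 Further: 0% = DMSO only and full inhibition = 92 µM tetraoctylammonium bromide; nearly all actives have a fitted effect of over 60% in size.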 The method, boiled down:
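LYMP1-002 human lymphoblastoid cells (2500/well, complete medium) were treated with compounds for 40 hr at 37 C. Intracellular ATP was measured by CellTiter-Glo luminescence, and AC50 values came from Hill-equation fits of concentration-response data; tetraoctylammonium bromide was the positive control.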

Experiment [19] in a line: qHTS Assay for Lipid Storage Modulators (AID 1519; calls by dose curve; on activity change, negative = inhibition: on the % scale 0 is the no-effect control and ±100 the full control effect). The following applies: Drosophila S3 cells, BODIPY lipid droplet/cell ratio, laser cytometry, cells loaded with oleic acid; for activity change, negative = inhibition: at 57.5 µM (top of the series). An outline of the steps:
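Cells seeded at 5,000 per well were treated with compounds over a concentration series and loaded with oleic acid (400 uM, as added). Lipid droplet fluorescence (488 nm excitation, 500-530 nm channel) was read by laser-scanning cytometry and normalized to 20 uM Triacsin C.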

Experiment [20] is described as follows: Validation of Assay for Modulators of Lamin A Splicing (AID 1459; active means well fitted curve in the direction sought with a large enough effect in the signal ratio; the % refers to the signal ratio;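 further: cells exposed to compound for two days before reading; 0% is about no effect; ratio rise marks activators and ratio drop marks inhibitors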). The method, boiled down: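 Splicing correction is reported by an EGFP-containing lamin A minigene in stably transfected S3 HeLa cells, while DsRed2 controls for viability and nonspecific signal. Cells are exposed to compounds for 48 hrs before the GFP over RFP ratio is taken.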
The mark [21] stands for this setting: measured here: cell count channel max response.
Setting [22] is: measured here: lipid channel max response.

Chain of Alpha-galactosidase (Coffea arabica) (Q42656 whole entry, looked up): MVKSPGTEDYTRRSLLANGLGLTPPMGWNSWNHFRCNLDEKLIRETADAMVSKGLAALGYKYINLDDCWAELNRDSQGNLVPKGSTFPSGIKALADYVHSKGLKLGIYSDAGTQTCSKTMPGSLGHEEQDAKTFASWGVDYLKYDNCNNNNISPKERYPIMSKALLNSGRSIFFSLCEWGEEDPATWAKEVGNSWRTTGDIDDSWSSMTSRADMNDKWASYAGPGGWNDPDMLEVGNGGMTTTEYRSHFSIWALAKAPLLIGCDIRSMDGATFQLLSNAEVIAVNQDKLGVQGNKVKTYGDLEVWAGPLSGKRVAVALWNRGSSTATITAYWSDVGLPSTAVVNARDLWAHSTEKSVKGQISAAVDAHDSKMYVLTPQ
Chain of DNA repair nuclease/redox regulator APEX1 (Homo sapiens) (P27695 whole entry, looked up): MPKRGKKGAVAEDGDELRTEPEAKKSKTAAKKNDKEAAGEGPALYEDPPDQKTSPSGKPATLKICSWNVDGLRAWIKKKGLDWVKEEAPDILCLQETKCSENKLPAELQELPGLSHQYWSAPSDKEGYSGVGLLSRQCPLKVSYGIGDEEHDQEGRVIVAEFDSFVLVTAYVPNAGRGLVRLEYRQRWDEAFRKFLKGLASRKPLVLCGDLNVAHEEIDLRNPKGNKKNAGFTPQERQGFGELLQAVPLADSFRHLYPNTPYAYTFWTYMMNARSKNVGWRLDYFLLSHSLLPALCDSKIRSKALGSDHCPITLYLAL

`COc1ccc2c(c[n+](C)c3c4cc5c(cc4ccc23)OCO5)c1OC`: the call in [1], in experiment [2] and in experiment [3] was inactive. In addition, the Potency entry in experiment [4] and in experiment [6] was “inactive” each time. Also, the Potency in experiment [5] and in [7] was 14.1 µM (active) in each case.
As for `CN(C)[C@@H]1C(=O)C(C(N)=O)=C(O)[C@@]2(O)C(=O)C3=C(O)c4c(O)cccc4[C@@](C)(O)[C@H]3[C@H](O)[C@@H]12`, the Potency entry in [8], in experiment [9], in experiment [10], in experiment [11], in [12] and in [13] was “inactive” each time. In addition, the Potency entry in experiment [14], in experiment [15], in experiment [16], in experiment [17] and in [18] was “inactive” in each case.
Turning to `Cc1c(C(=O)c2cccc3ccccc23)c2cccc3c2n1[C@H](CN1CCOCC1)CO3`, the outcome in [1], in experiment [2] and in experiment [3] was inactive. The Potency entry in [4], in experiment [5] and in experiment [6] was “inactive” each time.
In the case of `Nc1ccc([N+](=O)[O-])cc1`, the Potency entry in experiment [8], in experiment [9], in experiment [10], in experiment [11], in experiment [12] and in experiment [13] was “inactive” each time. For the same compound, the Potency entry in experiment [14], in experiment [15], in experiment [16], in experiment [17] and in experiment [18] was “inactive” in each case.
Consider `CC(=O)[C@H]1CCC2C3CC[C@H]4C[C@H](O)CC[C@]4(C)C3CC[C@@]21C` (stereo not given in full), for which the activity change, negative = inhibition in [19] was 2.34% (inactive). For the same compound, the max response is -20.4% in [19] (setting [21]) and -15.9% in experiment [19] (setting [22]). Besides, the Potency result in experiment [4], in [5] and in experiment [6] was “inactive” in each case. In experiment [7], the Potency was 14.1 µM (active).
Regarding `CNCCc1ccc(O)c(O)c1`, the call in experiment [1], in experiment [2] and in experiment [3] was inactive. In addition, the Potency result in experiment [4], in experiment [5] and in experiment [6] was “inactive” each time.
On to `CC[C@@]1(O)C(=O)OCc2c1cc1n(c2=O)Cc2cc3ccccc3nc2-1`, for which the compound was called inactive in [1], in [2] and in experiment [3]. The activity change, negative = inhibition in experiment [19] is -4.36% (inactive). The max response in [19] (setting [21]) was found to be 13.2%; in experiment [19] (setting [22]), 8.88%. In addition, the Potency result in [4], in experiment [5] and in experiment [6] was “inactive” in each case. Further, the Potency in [7] is 1.41 µM (active).
For `Clc1cnc(Oc2ccc(Oc3ncc(Cl)cc3Cl)cc2)c(Cl)c1`, the call in experiment [1], in experiment [2], in experiment [3] and in experiment [20] was inactive. Also, the Potency entry in experiment [5] and in [6] was “inactive” each time.
For `NC(=O)CN1CC(O)CC1=O` (stereo not given), the compound was called inactive in experiment [20]. Further, the Potency result in [5], in experiment [6] and in experiment [7] was “inactive” throughout.
As for `NC1CC1c1ccccc1` (stereo not given), the Potency result in experiment [4], in experiment [5] and in [6] was “inactive” in each case. Further, in experiment [7], the Potency was 10 µM (active).
For the compound `NC(N)=NOCCC(N)C(=O)O` (stereo not given), the outcome in experiment [1], in [2] and in [3] was inactive. The Potency entry in experiment [4], in [5] and in [7] was “inactive” throughout.
Take `c1ccc(CCCN2CCN(CCOC(c3ccccc3)c3ccccc3)CC2)cc1`: the compound was called inactive in experiment [1], in experiment [2] and in experiment [3]. Further, the Potency entry in [4], in [5] and in [6] was “inactive” in each case. Besides, the Potency in experiment [7] is 4.47 µM (active).
